SMILES strings stand for the structures. Results filed as inconclusive are left out. Activity calls are given as the source filed them. Unless noted, calls follow the shape of the dose curve; as a rule, active = well fitted curve in the direction sought with a large enough effect in the repeat runs; inconclusive = weak or mixed curves; inactive = no such curve, though single readings can be large; an effect the other way counts as inactive or inconclusive.

The nature of test [1]: qHTS assay to test for compound auto fluorescence at 535 nm (green) in HEK293 cells (AID 720680). (Quantitative high-throughput screening tests each substance at several concentrations.)
Test [2] in a line: qHTS assay to test for compound auto fluorescence at 460 nm (blue) in HEK293 cell free culture (AID 720681). The method in brief:
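Test compounds were pinned into cell-free culture medium (DMEM with 10% FBS) and fluorescence was read directly at Ex/Em 405/460 nm. Signals were expressed as fluorescence equivalents of triamterene, with DMSO vehicle as control.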

The nature of test [3]: qHTS assay to test for compound auto fluorescence at 535 nm (green) in HEK293 cell free culture (AID 720682). The method in brief: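 Fluorescein serves as the green reference fluorophore; each compound's intrinsic emission at 535 nm (excitation 485 nm) is reported as an equivalent amount of that dye, measured in serum-containing DMEM without cells.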
Test [4] is described as follows: qHTS assay to test for compound auto fluorescence at 590 nm (red) in HEK293 cell free culture (AID 720683). Summed up: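 Tox21 10K library compounds were pinned into cell-free DMEM with 10% FBS and fluorescence was read at excitation 540 nm. Activity is expressed as Rose Bengal sodium equivalency.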
Test [5] is described as follows: qHTS assay to test for compound auto fluorescence at 590 nm (red) in HepG2 cell free culture (AID 720684). Summed up: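 Ex 540 / Em 590 nm read of compound in cell-free MEM (10% FBS). Rose Bengal sodium reference.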
Test [6] can be described thus: qHTS assay to test for compound auto fluorescence at 460 nm (blue) in HepG2 cell free culture (AID 720685). The method in brief:
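Cell-free plates of MEM plus 10% FBS received 23 nL compound or DMSO vehicle; blue-channel (405/460 nm) intensity scored against triamterene as reference fluorophore.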

Test [7] is described as follows: qHTS assay to test for compound auto fluorescence at 535 nm (green) in HepG2 cell free culture (AID 720686).
Test [8] in a line: qHTS assay to test for compound auto fluorescence at 460 nm (blue) in HepG2 cells (AID 720687). The method in brief:
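Cells (2,000/well in MEM with 10% FBS) attached overnight at 37 C, then were exposed to compound or DMSO for 1 hr at 37 C, 5% CO2. Fluorescence read at Ex/Em 405/460 nm, expressed as triamterene-equivalent signal.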

In test [9] the target is Glucocorticoid receptor (Homo sapiens) (UniProt P04150). Kind of test: qHTS assay to identify small molecule agonists of the glucocorticoid receptor (GR) signaling pathway (AID 720691; active = well fitted activation curve with a large enough effect in the signal ratio in the repeat runs, not every such curve was filed as active; the % refers to the signal ratio). The conditions noted are these: GR-bla HeLa, beta-lactamase reporter ratio, 18 h; activation: at 62.4 µM (top of the series). Summed up:
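Agonist-mode qHTS in HeLa cells stably expressing a glucocorticoid-response-element beta-lactamase reporter. Fluorescence intensity read with FRET substrate (2 h, room temperature) after 18 h compound treatment at 37 C.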

The target is the same in test [10]. Kind of test: qHTS assay to identify small molecule antagonists of the glucocorticoid receptor (GR) signaling pathway (AID 720692; active = well fitted inhibition curve with a large enough effect in the signal ratio in the repeat runs, not every such curve was filed as active; the % refers to the signal ratio). The method in brief:
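Inhibition of dexamethasone-driven (5 nM final) beta-lactamase expression was measured in GRE-reporter HeLa cells over 18 h at 37C. Fluorescence was read after 2 h with the B/G FRET substrate at room temperature.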

Test [11] is described as follows: qHTS assay to identify small molecule antagonists of the glucocorticoid receptor (GR) signaling pathway - cell viability counter screen (AID 720693). Also: nearly all actives have a fitted effect of over 55% in size.
Test [12] is described as follows: qHTS assay for identifying genotoxic compounds that show differential cytotoxicity against isogenic chicken DT40 cell lines with known DNA damage response pathways - wild type cell line (AID 743012). Also: nearly all actives have a fitted effect of over 60% in size. Also: potency is read from the fitted curve at half-maximal effect. The method in brief: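 Viability by ATP luminescence (CellTiter-Glo, 30 min RT) after 40 h compound treatment at 37 C/5% CO2, using 300 parental DNA repair-proficient DT40 cells per well.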

Test [13] is described as follows: qHTS assay for identifying genotoxic compounds that show differential cytotoxicity against isogenic chicken DT40 cell lines with known DNA damage response pathways - Rev3 mutant cell line (AID 743014). Also: nearly all actives have a fitted effect of over 55% in size. Also: potency is read from the fitted curve at half-maximal effect.
A short description of test [14]: qHTS assay for identifying genotoxic compounds that show differential cytotoxicity against isogenic chicken DT40 cell lines with known DNA damage response pathways - Rad54/Ku70 mutant cell line (AID 743015). Also: nearly all actives have a fitted effect of over 60% in size. Also: potency is read from the fitted curve at half-maximal effect.
A short description of test [15]: qHTS assay to identify small molecule antagonists of the androgen receptor (AR) signaling pathway - cell viability counter screen (AID 743033; also: nearly all actives have a fitted effect of over 45% in size).
The nature of test [16]: qHTS assay to identify small molecule antagonists of the androgen receptor (AR) signaling pathway using the MDA cell line - cell viability counter screen (AID 743041; also: nearly all actives have a fitted effect of over 45% in size). Summed up: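 In this qHTS counter assay, fluorescence intensity after CellTiter-Fluor addition indicated viability of MDA-kb2 AR-luc cells given compounds and R1881 for 16 h at 37C.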

Sequence of Glucocorticoid receptor (Homo sapiens) (P04150 whole entry, looked up): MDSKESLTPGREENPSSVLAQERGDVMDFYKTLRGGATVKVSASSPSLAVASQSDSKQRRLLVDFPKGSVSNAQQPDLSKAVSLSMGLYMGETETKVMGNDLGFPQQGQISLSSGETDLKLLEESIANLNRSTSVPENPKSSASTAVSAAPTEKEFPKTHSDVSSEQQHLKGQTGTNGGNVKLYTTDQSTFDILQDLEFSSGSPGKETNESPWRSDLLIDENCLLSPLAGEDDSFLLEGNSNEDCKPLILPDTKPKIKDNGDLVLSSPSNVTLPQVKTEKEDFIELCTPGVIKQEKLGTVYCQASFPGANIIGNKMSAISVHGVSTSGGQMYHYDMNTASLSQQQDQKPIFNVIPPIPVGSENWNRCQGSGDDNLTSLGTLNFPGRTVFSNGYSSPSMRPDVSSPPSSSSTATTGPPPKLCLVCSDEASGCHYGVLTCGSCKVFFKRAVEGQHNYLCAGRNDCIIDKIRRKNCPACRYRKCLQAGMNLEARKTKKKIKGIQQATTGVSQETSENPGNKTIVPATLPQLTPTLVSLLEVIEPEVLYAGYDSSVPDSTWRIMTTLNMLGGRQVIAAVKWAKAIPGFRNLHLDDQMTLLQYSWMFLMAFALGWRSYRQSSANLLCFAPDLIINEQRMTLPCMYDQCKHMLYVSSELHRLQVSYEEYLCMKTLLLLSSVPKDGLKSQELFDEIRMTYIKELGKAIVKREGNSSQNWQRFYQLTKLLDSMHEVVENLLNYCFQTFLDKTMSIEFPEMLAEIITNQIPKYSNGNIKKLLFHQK

Regarding `COc1cc2[nH]c(C)c(CCN3CCN(c4ccccc4)CC3)c2cc1OC`, the Potency entry in test [1], in test [2], in test [3], in test [4], in test [5] and in test [7] was “inactive” each time. Moreover, the Potency result in test [9], in test [10], in [11], in [15] and in [16] was “inactive” each time. The result in test [6] and in [8] was inactive. For the same compound, the Potency was 18.8 µM (active) in test [12], 26.6 µM (active) in [13] and 29.8 µM (active) in test [14].
Take `c1ccc2c(CCC3CCNCC3)c[nH]c2c1`: the Potency entry in [1], in [2], in test [3], in test [4], in test [5] and in test [7] was “inactive” in each case. The Potency result in test [9], in test [10], in [11], in test [15] and in test [16] was “inactive” each time. Also, the call in test [6] and in test [8] was inactive. Further, the Potency in test [12] was 13.3 µM (active); in [13], 29.8 µM (active); in test [14], 26.6 µM (active).
For `C[C@@H]1C/C=C/C=C/C=C/C=C/[C@H](O[C@@H]2O[C@H](C)[C@@H](O)[C@H](N)[C@@H]2O)C[C@@H]2O[C@](O)(C[C@@H](O)C[C@H]3O[C@@H]3/C=C/C(=O)O1)C[C@H](O)[C@H]2C(=O)O`, the Potency entry in [1], in [2], in test [3], in test [4], in test [5] and in test [7] was “inactive” in each case. Further, the Potency result in [9], in test [10], in test [11], in test [12], in test [13] and in [14] was “inactive” throughout. The Potency result in test [15] and in [16] was “inactive” in each case. Further, the outcome in [6] and in [8] was inactive.
For the compound `O=C1NC(=O)[C@H]2[C@@H]1[C@@H]1C=C[C@H]2C1`, the Potency result in test [1], in test [2], in [3], in test [4], in [5] and in test [7] was “inactive” throughout. Moreover, the Potency result in test [9], in test [10], in test [11], in test [12], in [13] and in test [14] was “inactive” throughout. Besides, the Potency result in test [15] and in test [16] was “inactive” each time. Also, the compound was classed as inactive in [6] and in test [8].
As for `CCCCC(O)c1ccccc1` (stereo not given), the Potency entry in test [1], in [2], in test [3], in [4], in test [5] and in test [7] was “inactive” in each case. The Potency result in test [9], in test [10], in test [11], in [12], in test [13] and in test [14] was “inactive” each time. The Potency result in test [15] and in test [16] was “inactive” each time. In addition, the call in test [6] and in [8] was inactive.
Turning to `O=[n+]1ccn([O-])c2ccccc21`, the Potency entry in test [1], in test [2], in test [3], in [4], in [5] and in test [7] was “inactive” in each case. Moreover, the Potency result in test [9], in test [10], in test [11], in test [12], in [13] and in [14] was “inactive” throughout. The Potency entry in [15] and in test [16] was “inactive” in each case. For the same compound, the compound was classed as inactive in test [6] and in test [8].
Consider `CN[C@@H]1CCc2[nH]c3ccc(C(N)=O)cc3c2C1`, for which the Potency result in [1], in test [2], in test [3], in test [4], in test [5] and in test [7] was “inactive” each time. Besides, the Potency result in [9], in test [10], in test [11], in [12], in test [13] and in [14] was “inactive” in each case. Besides, the Potency entry in [15] and in test [16] was “inactive” in each case. The compound was classed as inactive in test [6] and in test [8].
For `CO[C@H]1O[C@@H]2O[C@@]3(C)CC[C@H]4[C@H](C)CC[C@@H]([C@H]1C)[C@@]24OO3`, the Potency result in test [1], in [2], in test [3], in test [4], in test [5] and in [7] was “inactive” throughout. The Potency result in test [9], in [10], in test [11], in test [15] and in [16] was “inactive” in each case. Besides, the outcome in test [6] and in test [8] was inactive. Besides, the results for the Potency in [12], in test [13] and in [14] were 1.19 µM (active), 1.68 µM (active) and 0.668 µM (active), respectively.
`CC(=O)N=c1sc(S(N)(=O)=O)nn1C`: the Potency result in test [1], in [2], in [3], in test [4], in test [5] and in [7] was “inactive” throughout. Further, the Potency entry in test [9], in test [10], in [11], in test [12], in [13] and in test [14] was “inactive” in each case. The Potency entry in test [15] and in test [16] was “inactive” each time. Also, the compound was classed as inactive in test [6] and in test [8].
`C[C@@H](O)[C@H]1C(=O)N2C(C(=O)[O-])=C(SC3Cn4cnc[n+]4C3)[C@H](C)[C@H]12` (stereo not given in full): the Potency result in [1], in [2], in test [3], in [4], in test [5] and in test [7] was “inactive” in each case. Besides, the Potency entry in test [9], in [10], in test [11], in test [12], in test [13] and in test [14] was “inactive” throughout. Moreover, the Potency entry in test [15] and in [16] was “inactive” each time. Moreover, the compound was classed as inactive in test [6] and in test [8].
As for `COc1cc(S(C)=O)ccc1-c1nc2ncccc2[nH]1` (stereo not given), the Potency result in [1], in test [2], in test [3], in test [4], in test [5] and in [7] was “inactive” throughout. Besides, the Potency result in test [9], in test [10], in test [11], in test [12], in test [13] and in test [14] was “inactive” throughout. For the same compound, the Potency result in [15] and in test [16] was “inactive” in each case. Besides, the compound was classed as inactive in test [6] and in test [8].
Consider `C[C@]12CC[C@@H]3c4ccc(OS(=O)(=O)O)cc4CC[C@H]3[C@@H]1CCC2=O`, for which the Potency entry in [1], in test [2], in test [3], in test [4], in test [5] and in [7] was “inactive” throughout. Moreover, the Potency entry in test [9], in test [10], in test [11], in test [12], in test [13] and in test [14] was “inactive” each time. Also, the Potency entry in [15] and in test [16] was “inactive” each time. In addition, the outcome in test [6] and in test [8] was inactive.
Take `C[C@H](CSC(=O)c1ccccc1)C(=O)N1C[C@@H](Sc2ccccc2)C[C@H]1C(=O)O`: the Potency result in [1], in test [2], in [3], in [4], in test [5] and in [7] was “inactive” each time. Besides, the Potency result in test [9], in test [10], in test [11], in [12], in test [13] and in test [14] was “inactive” throughout. The Potency entry in [15] and in test [16] was “inactive” each time. The call in test [6] and in [8] was inactive.
`CC(=O)N(CC(C)C(=O)O)c1c(I)cc(I)c(N)c1I` (stereo not given): the Potency entry in test [1], in test [2], in test [3], in [4], in test [5] and in test [7] was “inactive” in each case. The Potency entry in test [9], in test [10], in test [11], in test [12], in test [13] and in [14] was “inactive” in each case. For the same compound, the Potency entry in test [15] and in [16] was “inactive” throughout. Further, the compound was called inactive in test [6] and in test [8].
For `CCCC(=O)Nc1ncnc2c1ncn2[C@@H]1O[C@@H]2COP(=O)(O)O[C@H]2[C@H]1OC(=O)CCC`, the Potency entry in test [1], in test [2], in [3], in [4], in test [5] and in [7] was “inactive” each time. For the same compound, the Potency entry in test [9], in [10], in test [11], in [12], in [13] and in test [14] was “inactive” each time. The Potency result in test [15] and in [16] was “inactive” throughout. Moreover, the compound was classed as inactive in test [6] and in test [8].

The values are drawn from PubChem BioAssay (Tox21).
